Source: PubChem BioAssay AID1117319 (Southern Research Institute, 2015)
The whole screen tested about 260,000 compounds, of which about 1,500 (0.58%) were called active. Another 5% or so got no clear call; they are omitted.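 How the source made its calls: active means inhibition above a set limit at one or more doses, reproduced on every date tested; inconclusive means results disagree between test dates, or hit never tested in dose response; inactive means the rest.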 A selection follows. Measured potencies and affinities stand elsewhere.

Molecular target: Virion infectivity factor (Human immunodeficiency virus type 1 group M subtype B (isolate BH10)) + Virion infectivity factor (Human immunodeficiency virus type 1 group M subtype B (isolate BRU/LAI)) + Virion infectivity factor (Human immunodeficiency virus type 1 group M subtype B (isolate PCV12)) + Virion infectivity factor (Human immunodeficiency virus type 1 group M subtype B (isolate HXB2)) + DNA dC->dU-editing enzyme APOBEC-3G (Homo sapiens) (UniProt P69720+P69721+P69722+P69723+Q9HC16)
Assay: HIV-1 Vif–A3G interaction blockers – biochemical, TR-FRET, GST-Vif 1-94, biotin-A3G peptide, dose response retest, primary screen (AID 1117319);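 further: Vif residues 1-94 fused to GST binding biotinylated APOBEC3G peptide 110-148; 0% = full assay without inhibitor and 100% = GST in place of GST-Vif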
Conditions: TR-FRET GST-Vif / biotin-A3G peptide binding; active compounds read high

inhibition, inactive:
O=C(COC(=O)c1ccccn1)NCc1cccc(Cl)c1 11.7%
CCC1CCCCN1C(=O)c1ccccc1OC1CCN(S(C)(=O)=O)CC1 (stereo unspecified) 6.69%
Oc1c(CN2CCOCC2)cc(-c2ccccc2)cc1CN1CCOCC1 2.33%
Cc1c(Cl)cc(C(C)C)c(O)c1CN1CCOCC1 -0.22%
O=C(NCCCN1CCOCC1)c1csc2c1CCCC2 -1.89%
CCOc1ccc(-c2cc(C(=O)NCCCN3CCOCC3)c3ccccc3n2)cc1 -4.67%
O=C1NC(c2cn(-c3ccccc3)nc2-c2cccs2)C(C(=O)c2cccnc2)C(O)(C(F)(F)F)N1 (stereo unspecified) 1.08%
COc1ccc(C2NC(=O)NC(O)(C(F)(F)F)C2C(=O)c2ccccc2)cc1OC (stereo unspecified) -3.65%
CCC(Oc1ccccc1)C(=O)Nc1ccc(S(=O)(=O)N2CCOCC2)cc1 (stereo unspecified) 15.9%
CCc1nc(SCC(=O)N2CCCC2)c2ccccc2n1 14.3%
CCOc1cc(C(=O)Nc2ccc(N3CCOCC3)cc2)cc(Br)c1OC 12.9%
O=S(=O)(Nc1cc(C(F)(F)F)ccc1N1CCOCC1)c1ccccc1 2.04%
Cc1ccc(S(=O)(=O)Nc2cc(C(F)(F)F)ccc2N2CCOCC2)cc1 1.57%
COc1ccc(NS(=O)(=O)c2cccc(C(=O)NCC3CCCO3)c2)cc1 (stereo unspecified) 1.68%
COc1ccccc1N1CCN(CC(=O)Nc2cccc(F)c2)CC1 -5.83%
O=C(CN1CCCC1)Nc1ccc2c(c1)CCC2 -3.44%
O=C(CN1CCN(Cc2ccccc2)CC1)Nc1ccc2c(c1)CCC2 -3.36%
CC1CCN(CCNC(=O)c2ccc(NC(=O)C3CCCO3)cc2)CC1 (stereo unspecified) 2.71%
O=C(Nc1ccc2c(c1)CN(Cc1ccccc1O)CC2)C1CCCO1 (stereo unspecified) -4.54%
CCc1ccc(CC)c(S(=O)(=O)Nc2ccc(O)c(C(=O)O)c2)c1 -4.21%
O=C(O)c1ccc(NS(=O)(=O)c2cc(Cl)ccc2Cl)cc1O 3.01%
O=C(Nc1ccc(Br)cc1)C1CCN(C(=O)c2ccc(F)cc2)CC1 -10.6%
CCOC(=O)c1cnc(SCC(=O)OCC(=O)N(CC)C2CCS(=O)(=O)C2)nc1N (stereo unspecified) 4.12%
COc1cccc(NC(=O)CN(C)C(=O)/C=C/c2cn(Cc3ccccc3)nc2-c2cccnc2)c1 -9.6%
O=C(Nc1ccc(F)cc1)C(c1ccccc1)N1CCN(S(=O)(=O)c2c(F)cccc2F)CC1 (stereo unspecified) 22.6%
Cc1ccc(S(=O)(=O)N2CCN(C(C(=O)Nc3ccc(F)cc3)c3ccccc3)CC2)cc1 (stereo unspecified) 69.8%
COc1ccc(N2C=C3C(=O)C(C)(OC(=O)CCc4ccccc4)C(=O)C=C3C=C2c2ccc(C#N)cc2)cc1 (stereo unspecified) 11.3%
COC(=O)CCC(=O)OC1(C)C(=O)C=C2C=C(C3CC3)N(CCCOC(C)C)C=C2C1=O (stereo unspecified) 20.5%
COC(=O)CCC(=O)OC1(C)C(=O)C=C2C=C(C3CC3)N(Cc3ccc(OC)cc3)C=C2C1=O (stereo unspecified) 31.5%
CC(C)OCCCN1C=C2C(=O)C(C)(OC(=O)CCc3ccccc3)C(=O)C=C2C=C1c1ccc(C#N)cc1 (stereo unspecified) 12.3%
O=[N+]([O-])c1ccc2nc(SCc3ccccc3Cl)sc2c1 2.57%
CC(C)n1c(SCC(=O)N2c3ccccc3Sc3ccccc32)nc2c1c(=O)n(C)c(=O)n2C 1.71%
Cc1ccc2cccc(SCC(=O)NCc3ccco3)c2n1 5.4%
Cc1ccc(S(=O)(=O)N(C)c2ccc(C(=O)NCC(c3ccco3)N3CCCC3)cc2)cc1 (stereo unspecified) -9.74%
CC(C)(C)c1ccc(/C=C/C(=O)N2CCc3ccccc3C2)cc1 7.01%
Cc1ccc(/C=C/C(=O)N2CCc3ccccc3C2)cc1 0%
CC12CCC(=O)C=C1CCC1C2C(O)CC2(C)C1CCC2(O)C(=O)COC(=O)COCC(=O)O (stereo unspecified) 0.66%
COc1ccccc1NC(=O)c1ccc(NC(=O)c2cc3c(s2)CCC3)cc1 -2.47%
CNC(=O)COC(=O)c1cc2c(s1)CCCC2 0.25%
Cc1c(/C=N/O)c2ccccn2c1C(=O)c1ccc(F)cc1 -0.95%
CC(C)C1CC(C(F)(F)F)n2nc(C(=O)O)cc2N1 (stereo unspecified) 7.12%
Cc1cc(C)nc(SCc2nnc(SCC(=O)Nc3nc(-c4ccccc4)cs3)n2C)n1 -21.4%
Cc1ccc(N2CCN(c3ccc(C)cc3)C2c2cccnc2)cc1 -3.62%
Cc1ccc(N2CCN(c3ccc(C)cc3)C2c2ccncc2)cc1 13.1%
N#CCCN(C(=O)COC(=O)c1cc(S(=O)(=O)N2CCOCC2)ccc1Cl)c1ccc(F)cc1 -1.91%
CC(=O)Nc1ccc2nc(NC(=O)CS(=O)(=O)c3ccccc3)sc2c1 5.59%
Cc1ccc(NS(=O)(=O)c2c(C)[nH]c(=O)[nH]c2=O)cc1C 0.84%
Cc1[nH]c(=O)[nH]c(=O)c1S(=O)(=O)Nc1cccc(C(F)(F)F)c1 -6.82%
Cc1ccc(C)c2[nH]c(=O)c(CCNC(=O)c3cc4ccccc4o3)cc12 24.9%
O=C(Cc1ccccc1)NC1CCN(C(=O)c2ccc([N+](=O)[O-])cc2)CC1 -1.3%
CCOc1ccccc1CN1CCN(Cc2csc(C(C)=O)c2)CC1CCO (stereo unspecified) 3.88%
Cc1cc([N+](=O)[O-])c(C)cc1-c1ccc(/C=N/NC(=O)Cn2nnnc2N)o1 9.49%
Nc1nonc1C(=O)N/N=C/c1ccc(-c2cccc([N+](=O)[O-])c2)o1 -3.49%
C=CCN1C(=O)C(CC(=O)Nc2ccc(C)cc2)SC1=Nc1c(C)n(C)n(-c2ccccc2)c1=O (stereo unspecified) 4.69%
O=C(Cc1c(F)cccc1Cl)NCc1cccnc1 -4.5%
CC(=O)Nc1ccc(OCC(O)CN2CCN(c3ccc(Cl)cc3)CC2)cc1 (stereo unspecified) 22.8%
Cc1ccc(SCCCCN2C(=O)NC(C)(C)C2=O)cc1 -3.51%
CC1(C)NC(=O)N(CCSc2ccc(Cl)cc2)C1=O -1.11%
CCc1cccc(CC)c1NC(=O)C(NS(=O)(=O)c1cccs1)c1ccccc1 (stereo unspecified) 9.9%
CCOC(=O)C1=C(COC(=O)c2ccc(Cl)nc2)NC(=O)NC1C (stereo unspecified) 5.43%
CC1NC(=O)NC1CCCCC(=O)O (stereo unspecified) 3.51%
O=C(O)CCCCCCCCCCC1CCC(O)C1O (stereo unspecified) -4.99%
CC(=O)N(c1ccccc1C)c1ccccc1C -4.05%
CSCCC(NC(=O)c1ccccc1)C(=O)NCCCSc1ccccc1 (stereo unspecified) -3.49%
O=C(CCC1CCCC1)NNC(=O)c1ccccc1O -4.22%
COc1ccc(CCNC(=O)COc2ccc(S(=O)(=O)N3CCCC3)cc2)cc1 -4.34%
CC(C)NS(=O)(=O)c1ccc(OCC(=O)NCCC2=CCCCC2)cc1 2.83%
Cc1nnc(SCC(=O)N2CCN(S(=O)(=O)c3ccccc3)CC2)s1 -8.25%
CCc1ccc(/C=N/n2c(C3CCCCC3)n[nH]c2=S)cc1 -5.47%
CC(C)(CO)NCc1cc(Br)ccc1OCc1ccccc1 -4.77%
CCC1=NN2C(=N)/C(=C\c3ccc(OCCOc4ccc(NC(C)=O)cc4)c(OC)c3)C(=O)N=C2S1 -0.34%
COc1ccc(C(=O)c2ccc(OC)cc2O)c(O)c1 4.6%
COc1ccc(OC)c(N)c1 14.5%
CCOC(=O)Cc1ncccc1C(=O)Nc1ccc(Oc2ccccc2)cc1 -1.5%
COc1ccc(C(=O)NCc2nnc(SCC(=O)Nc3nc4ccccc4s3)o2)cc1OC 0.33%
COc1ccc(C(=O)NCc2nnc(SCC(=O)Nc3nc4ccc(C)cc4s3)o2)cc1OC 9%
Cc1ccc(CSc2nc3ccncc3n2CC(=O)Nc2cc(C)cc(C)c2)cc1 -48.6%
Cc1sc2ncnc(NCc3ccco3)c2c1C 23.1%
Cc1sc2ncnc(SCC(=O)NC(=O)NCc3ccco3)c2c1C -3.92%
COc1ccc2c(c1)CC(C1(O)C(=O)N(C)c3ccccc31)C2=O (stereo unspecified) -5.17%
CC(=O)c1ccc(NC(=O)Nc2ccc3c(c2)nc(C)n3C)cc1 11.4%
Cc1ccc(NC(=O)Nc2ccc3c(c2)nc(C)n3C)cc1 66.9%
COc1ccc(NC(=O)CN(C)C(=O)CSc2nc3ccccc3s2)cc1 -0.85%
Cc1ccc(-n2nc3c(c2NC(=O)c2ccc(Br)o2)CSC3)c(C)c1 17%
Cc1ccccc1-n1nc2c(c1NC(=O)c1ccc(Br)o1)CSC2 17.6%
COc1ccc(NC(=O)COC(=O)c2ccc(S(=O)(=O)N3CC(C)CC(C)C3)cc2)cc1OC (stereo unspecified) 0.85%
CC(=O)Nc1ccc(S(=O)(=O)Nc2nc3ccccc3nc2Nc2cccc(O)c2)cc1 6.78%
CC(=O)Nc1ccc(S(=O)(=O)Nc2nc3ccccc3nc2Nc2ccc(O)cc2)cc1 -3.02%
CC(=O)Nc1ccc(Nc2nc3ccccc3nc2NS(=O)(=O)c2ccccc2)cc1 17.2%
CC(=O)Nc1ccc(S(=O)(=O)Nc2nc3ccccc3nc2Nc2ccc(S(N)(=O)=O)cc2)cc1 23.8%
Cc1ccc(NC(=O)CS(=O)(=O)c2c[nH]c3ccccc23)c(C)c1 -0.62%
